Source: PubChem (National Center for Advancing Translational Sciences (NCATS))
The list is not random: actives were taken first. Their share in the collection is about 9.4%.
Pf growth 48h: Primary qHTS for delayed death inhibitors of the malarial parasite plastid, 48 hour incubation. Potency, µM (titrated, usually from 28.7 µM), for the others: at the highest dose activity change, negative = inhibition, actives largely listed as inhibitors. 310,000 compounds, 5.9% hits. AID 504832, 2011. P. falciparum luciferase growth in erythrocytes, 48 h; further: on the % scale 0 is the no-effect control and ±100 the full control effect
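Compounds are pin-transferred into medium, infected erythrocytes (2% hematocrit, 0.1% parasitemia final) are added, and plates sit one parasite generation at 37 C in 5% CO2. Detection reagent is then added and luminescence measured.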
SARS PLP yeast: qHTS of Yeast-based Assay for SARS-CoV PLP | S. cerevisiae expressing SARS-CoV PLpro, growth rescue | 330,000 compounds, 0.19% hits | Potency, µM (doses to about 32.9 µM), inactives show at the top dose activity, positive = growth rescue, most hits filed as activators; calls by dose curve; further: 0% is about no effect; nearly all actives have a fitted effect of over 55% in size
AMA1 RON2 block: qHTS for Inhibitors of AMA1-RON; Towards Development of Antimalarial Drug Lead: Primary Screen. Plasmodium falciparum AMA1 (3D7) - RON2 peptide interaction. AlphaScreen AMA1-biotinylated RON2 peptide binding. Potency, µM (doses to about 58.2 µM), for the others: at the highest dose activity change, negative = inhibition, usual class: inhibitors. 360,000 compounds, 0.2% hits;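 further: 0% = vehicle wells and -100% = peptide control; nearly all actives have a fitted effect of over 45% in size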
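AMA1 (3D7) with his tag at 25 nM final met compounds first, then biotinylated RON2 peptide at 25 nM; detection used donor plus acceptor beads, 10 µg/mL apiece, read by AlphaScreen after 30 min at room temperature.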
Pf growth 96h: Primary qHTS for delayed death inhibitors of the malarial parasite plastid, 96 hour incubation | AID 504834, 2011 | Potency, µM (highest dose often 28.7 µM), without a hit: top-dose activity change, negative = inhibition, actives largely listed as inhibitors | 320,000 compounds, 6.9% hits | P. falciparum luciferase reporter growth, 96 h; further: on the % scale 0 is the no-effect control and ±100 the full control effect
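Infected RBCs, 2% Hct / 0.05% parasitemia final; luciferase-reporter P. falciparum; cpd 96 h, 37 C, 5% CO2; luciferase detection reagent; luminescence.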
* hit, by the source's call; ? = inconclusive; · = no result given; [ ] = dose if it differs, or a comment. Unless noted, the call rests on the fitted dose curve; in most records, active means well fitted curve in the direction sought with a large enough effect; inconclusive means small, poorly fitted or top-dose-only effect, or another doubt; inactive means no such curve, though single readings can be large; an effect the other way counts as inactive or inconclusive. Potency means the concentration at half of the fitted maximal effect.

SMILES	Pf growth 48h	SARS PLP yeast	AMA1 RON2 block	Pf growth 96h
COc1ccc(OCC(=O)Nc2nonc2NC(=O)COc2ccc(OC)cc2)cc1	57.9%	-0.3%	24.9%	9.28µM*
O=C(CN(C(=O)CCC(=O)Nc1ccccn1)C1CCCC1)NCc1ccccc1	14.4%	-1.1%	-12.7%	?
CCCN(CCC)C(=O)C1CCN(c2ccc(S(=O)(=O)N3CCOCC3)cc2[N+](=O)[O-])CC1	?	0.6%	-8.9%	5.22µM*
O=C1[C@H]2CCCC[C@H]2C(=O)N1CCCCN1CCN(c2nsc3ccccc23)CC1	?	·	-11.3%	12µM*
CSc1nsc(/C=C/Nc2ccc(Cl)cc2)c1C#N	1.17µM*	-4.5%	-1.1%	1.17µM*
Cc1cccc(-c2cc(C(=O)Nc3ccc4c(c3)OCCO4)c3ccccc3n2)c1	?	-12.5%	-2.6%	11.7µM*
Cc1cc(C(C)c2ccccc2)c(O)c(CN2CCOCC2)c1C (centres undefined)	1.85µM*	-27.3%	-21.2%	7.7%
Cc1ccc(CNc2ccc(S(=O)(=O)N3CCOCC3)cc2[N+](=O)[O-])cc1	1.0%	3.2%	-26.7%	10.4µM*
Cc1ccc(Nc2nc(-c3sc(N)nc3C)cs2)cc1	28.5%	-5.9%	66.2%	-11.8%
Cc1cc(NC(=O)c2ccccc2F)cc(C)c1OCC(=O)N1CCOCC1	34.0%	-1.3%	-1.2%	12.2%
Cc1cc(F)ccc1NCC(=O)Nc1ccc(Br)cc1C	-4.9%	-43.6%	-16.9%	-23.6%
O=C1CCN(N=Nc2cccc(Cl)c2)N1	·	10.0%	·	?
CCCCn1c(N)c(N(CC(C)C)C(=O)C2CC(=O)N(CCc3ccccc3)C2)c(=O)[nH]c1=O (centres undefined)	-7.9%	0.3%	-6.0%	-1.8%
COCCNC(=O)/C(C#N)=C/c1ccccc1Br	0.3%	-0.6%	-7.7%	15.5%
Cc1cc(C)c(OCC(=O)N/N=C/c2ccc3c(c2)OCO3)c(C)c1	10.2%	4.9%	-12.6%	11.7µM*
CS(=O)(=O)N(CC(=O)N1CCCC1)c1cc(Cl)c(Cl)cc1Cl	·	8.5%	-3.0%	9.28µM*
COc1ccc(C)c2sc(N(CCCN(C)C)C(=O)c3ccc4c(c3)OCCO4)nc12	9.28µM*	-2.9%	-1.4%	8.28µM*
c1ccc(C2(c3ccccc3)CC2C2=NCCN2)cc1 (centres undefined)	?	·	·	13.5µM*
COc1ccc(CCNC(=O)Cn2nnc(-c3ccc(N(C)C)cc3)n2)cc1OC	24.4%	-0.6%	-5.2%	4.15µM*
CSC1=NC(NCCCO)c2c(sc3c2CC(C)(C)OC3)N1 (centres undefined)	?	-3.6%	6.3%	9.28µM*
CCc1ccc(OCC(=O)NC2CCCCC2)c(Br)c1	1.4%	-4.0%	1.1%	11.7µM*
CN(C(=O)c1cccc(NC(=O)Cc2ccc(NC(=O)C3CCN(C(=O)C4CCCC4)CC3)cc2)c1)C1CC1	·	·	-5.4%	·
O=C(NCc1ccccc1F)C1CCCN1C(=O)NC1CCCCC1 (centres undefined)	5.6%	26.9%	-5.4%	-9.6%
CC(C)Oc1ccc(C(=O)Nc2ccc([N+](=O)[O-])cc2)cc1	28.7%[5.75 µM]	0.1%	-0.6%	5.2%
COc1ccc(-c2csc(NC(=O)c3ccc(OCC(=O)N4CCOCC4)c(OC)c3)n2)cc1OC	9.28µM*	-17.1%	-15.6%	?
SMILES	Pf growth 48h	SARS PLP yeast	AMA1 RON2 block	Pf growth 96h
O=C(CN1C(=O)/C(=C/c2ccc(F)cc2)SC1=S)N1CCN(CCc2ccccn2)CC1	8.2%	-0.6%	29.1%	14.7µM*
Cc1ccc(-n2nc(C(=O)c3ccccc3)n3c(=O)c(Cc4ccccc4)nnc23)cc1	·	·	-7.4%	·
CC(=Nc1ccccc1)C1=C(O)CCCC1=O	2.4%	?	11.2%	11.7µM*
O=c1oc2ccccc2nc1/C=C(\O)c1ccc(Br)cc1	1.85µM*	-6.2%	62.3%	?
Cc1ccc(C2(C)NC(=O)N(CC(=O)N3CCN(S(=O)(=O)c4ccccc4[N+](=O)[O-])CC3)C2=O)cc1 (centres undefined)	·	·	-4.0%	·
O=C(CN1CCC(NC(=O)Cc2ccccc2)CC1)Nc1cccc2ccccc12	?	1.7%	3.4%	8.28µM*
Cc1cc(C)c2nc(N(CCCN(C)C)C(=O)C3=COCCO3)sc2c1	11.7µM*	2.7%	-4.3%	?
Cn1c(/C=C/N(Cc2ccccc2)c2ccccc2)c([N+](=O)[O-])c(=O)n(C)c1=O	-18.8%	0.5%	-11.1%	-11.4%
CCn1c(C)nc2cc(C(=O)N/N=C/c3cccc(O)c3O)ccc21	10.4µM*	17.2%	2.7%	?
Cc1ccc(/C=N/n2nnnc2N)cc1	·	·	2.0%	·
O=C(c1cc2cc([N+](=O)[O-])ccc2s1)N1CCCCC1	85.2%	-0.1%	-4.4%	138.7%
CCCN1CCC(=O)N(CCSc2ccc(OC)cc2)CC1	54.5%	-1.5%	63.9%	34.0%
CCCCNCC1C(Oc2ccc(Cl)cc2)C(=O)N1c1ccccc1C (centres undefined)	14.7µM*	-4.0%	?	-82.0%
Cc1ccc(NC(=O)c2sc3nc4c(c(-c5ccco5)c3c2N)CCC4)cc1	?	7.6%	15.3%	2.33µM*
COc1cc(NC(=O)CN(C)S(=O)(=O)c2ccc3c(c2)CC(C)N3C(C)=O)cc(OC)c1 (centres undefined)	0.0%	3.0%	-0.6%	?
CCSC1(SCC)N=C(N)C2(C#N)C(c3ccc(OC)c(OC)c3OC)C12C#N (centres undefined)	?	0.5%	-9.5%	11.5%
COc1ccc(NC(=O)c2oc3ccccc3c2NC(=O)C2CC2)c(OC)c1	0.0%	0.8%	4.47µM*	-14.8%
Oc1c(CN2CCOCC2)cc(CN2CCOCC2)cc1CN1CCOCC1	·	·	26.8%	·
COc1ccc(CCC(=O)N2CCN(S(=O)(=O)c3ccc(OC(F)(F)F)cc3)CC2)cc1	9.28µM*	-4.6%	-2.9%[11.6 µM]	11.7µM*
CCOC(=O)C(C)n1cnc2c(nnn2-c2ccc(C)cc2)c1=O (centres undefined)	·	13.0%	0.0%	7.38µM*
C1CNC(C23CC4CC(CC(C4)C2)C3)=N1	6.9%	1.1%	9.0%	-19.6%
COc1ccccc1CNC(=O)C(=O)NCCC1CCCCN1S(=O)(=O)c1cccs1 (centres undefined)	?	-2.9%	-17.3%	11.7µM*
CC1CCc2sc(C(=O)N=Nc3c(O)[nH]c4ccccc34)cc2C1 (centres undefined)	30.0%	-0.3%	·	42.4%
Cc1ccc(NC(=O)CNC(=O)c2cccc(C)c2)nc1	48.6%	-3.5%	8.7%	70.7%
CCCCN(CC)c1nc(N)c2c(N)nc(OCC)cc2c1C#N	·	1.9%	42.0%	13.1µM*
COc1ccccc1CNC(=O)C(=O)NCCC1CCCCN1S(=O)(=O)c1ccc(C)cc1 (centres undefined)	11.7µM*	-4.3%	-22.4%	?
